DT40 TDP1 no CPT: qHTS for Inhibitors of human tyrosyl-DNA phosphodiesterase 1 (TDP1): qHTS in cells in absence of CPT | DT40 Tdp1-/- hTDP1 cells, no CPT, ATP luminescence, 48 h | Potency, µM (doses to about 46.2 µM), actives largely listed as inhibitors | 15% of 420,000 active | AID 686978, 2013; further: nearly all actives have a fitted effect of over 55% in size
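A cellular qHTS used chicken DT40 cells lacking endogenous Tdp1 but carrying stably transfected human TDP1. Compounds were applied without camptothecin, and cell growth kinetics were judged by ATP-dependent luminescence after ≥48 hr.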
HT1080 IDH1KD tx: toxicity to HT-1080 IDH1 knockdown cells (counter line); HT-1080 IDH1 knockdown viability, ATP luminescence, 48 h; Potency, µM (series often up to 46.1 µM), hits mostly cytotoxic; 2% of 360,000 active
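Using the IDH1-knockdown HT-1080 line run in the same batch and compound series as the NT line, viability after 48 h at 37 °C was determined by CellTiter-Glo luminescence and expressed as % activity.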
TDP1 cell CPT: growth inhibition of DT40 Tdp1-/-;hTDP1 cells with camptothecin (screen for TDP1 inhibitors); 12% of 420,000 active; AID 686979; Potency, µM (highest dose often 46.2 µM), hits mostly inhibitors; chicken DT40 Tdp1-/-;hTDP1 cells + 20 nM CPT, ATP luminescence, 48 h; further: nearly all actives have a fitted effect of over 55% in size
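Chicken DT40 Tdp1-/- cells complemented with human TDP1, 400 cells/well, exposed to compounds plus 20 nM camptothecin for at least 48 h at 37 C; viability read as ATP content by CellTiter-Glo luminescence.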
HT1080NT lethal: kills 2HG-producing HT-1080-NT fibrosarcoma cells. 1.6% of 360,000 active. Potency, µM (highest dose often 46.1 µM), actives largely listed as cytotoxic. HT-1080-NT fibrosarcoma viability, CellTiter-Glo ATP luminescence, 48 h;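 further: NT is the 2HG producing partner of a matched IDH1 knockdown line; nearly all actives have a fitted effect of over 55% in size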
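Compounds were tested in concentration-response format on HT-1080-NT cells for 48 hours at 37 degrees C. Cell viability came from CellTiter-Glo luminescence; curves were classified by r2, response magnitude and activity.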
IL-1B inflam inh: blocks inflammasome-driven IL-1 beta release; 4.7% of 360,000 active; THP-1 LPS/ATP IL-1B secretion, AlphaLISA, 16 h; stronger effect = lower value; activity change, % at 57.5 µM; in the data active means activity change below about -50%; inconclusive means mostly about -30% to -49%
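Secreted IL-1B measured by AlphaLISA bead assay after 16 h compound exposure of THP-1 cells; compounds (final up to 57.5 uM) added 1 h before LPS (250 ng/mL) and ATP (1.25 mM) stimulation; lower signal means less secretion.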
ELG1 DNA repair: blocks ELG1-dependent DNA repair in HEK293T cells. 2.3% of 330,000 active. HEK293T ELG1-luciferase reporter, luminescence, 16 h; DNA damage induced by 5-fluorouridine. Potency, µM (series often up to 46.1 µM), hits mostly inhibitors; further: nearly all actives have a fitted effect of over 55% in size
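Reporter activity after DNA damage by 5-fluorouridine is monitored. Compound-treated cells incubate 16 hr at 37 °C, then ONE-Glo is added for 30 min before luminescence reading.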
Hits are given with their value; i = inactive; ? = inconclusive; nt = no result given. An excerpt weighted towards active compounds, which were near 19% of everything screened. Unless noted, the call rests on the fitted dose curve; in most records, active means well fitted curve in the direction sought with a large enough effect; inconclusive means small, poorly fitted or top-dose-only effect, or another doubt; inactive means no such curve, though single readings can be large; an effect the other way counts as inactive or inconclusive.

SMILES	DT40 TDP1 no CPT	HT1080 IDH1KD tx	TDP1 cell CPT	HT1080NT lethal	IL-1B inflam inh	ELG1 DNA repair
CC(C)N(Cc1ccccc1)C(=O)c1cc2ccc3cccnc3c2[nH]1	18µM	nt	16µM	nt	nt	nt
CC(=O)OC[C@@H]1CN(Cc2ccccc2)C[C@H](n2cnc3c(NC4CC4)ncnc32)O1	i	i	i	i	i	nt
CCc1nc(SCc2cc(=O)c3cc(C)ccc3[nH]2)n[nH]1	i	nt	i	nt	nt	nt
O=C1CCCN1CCCNC(=S)Nc1ccc(Nc2ccccc2)cc1	i	i	i	i	i	14.6µM
c1ccc(CCSc2ncnc3nc[nH]c23)cc1	8.2µM	i	16µM	i	i	i
Cc1cccc(N2CC(=O)N(c3cccc(C)c3)CC2=O)c1	i	i	i	i	i	i
CCOc1ccc(C(=O)Nc2cccc(NC(=O)c3ccc(C(C)(C)C)cc3)c2)cc1Br	5.8µM	nt	?	nt	nt	nt
CCc1ccc(NC(=O)NCc2cccnc2)cc1	i	i	i	i	i	i
O=C(/C=C/c1ccco1)Nc1ccc(Cl)c(S(=O)(=O)N2CCOCC2)c1	?	?	?	i	i	16.4µM
COc1ccc(-c2cn(CC3CCCCC3)nn2)cc1	i	i	i	i	i	?
COc1ccc(OC)c(Nc2nc(C)nc3c2oc2ccccc23)c1	20.6µM	i	23.1µM	i	i	?
C/C(=N\NC(=O)c1ccc(Cn2cc(Br)cn2)o1)c1cccc(NC(=O)C(C)C)c1	?	i	i	i	i	5.8µM
Cc1c(C(=O)N(C)CC2CCCN(C)C2)cnn1-c1nccc(-c2ccco2)n1 (stereo not drawn)	i	nt	i	nt	nt	nt
O=C(NCC(c1ccco1)N1CCN(c2ccccc2)CC1)c1ccc2c(c1)OCO2 (stereo not drawn)	?	i	?	i	i	?
Cc1ccc(NC(=O)c2oc3ccccc3c2NC(=O)C2CCCO2)cc1C (stereo not drawn)	8.2µM	i	10.3µM	i	i	?
CCOC(=O)c1ccc(NC(=O)COc2ccccc2CNCCc2ccccc2)cc1	?	?	?	?	-88	26µM
CCC1CC(C(=O)O)CC(=O)N1 (stereo not drawn)	i	i	i	i	i	nt
CCOC(=O)c1ccccc1NC(=O)Cn1c(=O)n(-c2cccc(C)c2)c(=O)c2c1c1cc(C)ccc1n2C	i	nt	i	nt	nt	nt
CCOc1ccc(CNC(=O)C2CCN(S(=O)(=O)N3CCC(C)CC3)CC2)cc1OC	?	i	i	i	i	nt
CC1CCN(CCCNC(=O)c2ccc(Cn3c(=S)[nH]c4ccc(Br)cc4c3=O)cc2)CC1	nt	nt	nt	nt	nt	i
CN(Cc1ccc(Cl)cc1)C(C(=O)NC1CCCCC1)c1ccnc2ccccc12 (stereo not drawn)	?	?	?	?	i	nt
COC(=O)c1ccc(C2C(C(=O)OC(C)C)=C(C)N=C3SCCC(=O)N32)cc1 (stereo not drawn)	nt	nt	nt	nt	nt	i
CCOc1ccc(CCNC(=O)c2ccc(OCc3c(C)noc3C)cc2)cc1OCC	20.6µM	i	25.9µM	?	i	?
COC(=O)c1ccc(N2CCc3ccccc32)c([N+](=O)[O-])c1	i	i	?	i	i	i
COc1ccc(C)cc1NC(=O)Nc1ccc(C(=O)N2CCCC2)cc1	?	?	26µM	?	?	?
SMILES	DT40 TDP1 no CPT	HT1080 IDH1KD tx	TDP1 cell CPT	HT1080NT lethal	IL-1B inflam inh	ELG1 DNA repair
COc1ccc(Cn2ccc3nc(C)c(C(=O)NCc4ccc(SC)cc4)cc3c2=O)cc1	?	nt	i	nt	nt	nt
Cc1cccc(-c2ccc3[nH]c4c(c3c2)CCN2C[C@@H]([C@H](C)O)[C@@H](N(C)C(=O)Nc3ccc(F)cc3)C[C@@H]42)c1	18.4µM	?	16.4µM	20.6µM	i	nt
CNC(=O)c1ccsc1NC(=O)C1CCN(S(=O)(=O)c2ccc(Cl)s2)CC1	?	?	16µM	?	i	18µM
O=C(COC(=O)Cn1[nH]c(=O)c2ccccc2c1=O)NNC(=O)c1ccc(Br)cc1	i	i	i	i	i	i
CO/N=C\c1cc(C(=O)c2ccc(Cl)cc2Cl)cn1C	?	i	i	i	-62	i
Cc1cc([C@](C)(N)C(=O)O)ccc1P(=O)(O)O	i	nt	i	nt	nt	nt
CC(C)CN1C(=O)c2ccc(C(=O)Nc3ccc(O)cc3C(=O)O)cc2C1=O	i	i	i	i	i	i
COc1ccccc1C(=O)Nc1c(C(=O)Nc2ccccc2F)oc2ccccc12	26µM	nt	21µM	nt	nt	nt
O=c1c2cc(Cl)ccc2nc(-c2ccc(Cl)c(Cl)c2)n1O	5.2µM	i	5.2µM	i	i	i
CCOC(=O)C1=C(C)N(c2ccc(OCC)cc2)C(=O)/C1=C\c1ccco1	?	?	?	i	i	?
Cc1cccc(N=C2NC(=O)/C(=C/c3cccn3C)S2)c1	18.4µM	i	?	i	i	i
Cc1csc(N2CCCC2c2nc3cc(Cl)c(N4CCCCC4)cc3n2CCCO)n1 (stereo not drawn)	16µM	i	?	i	i	nt
Cc1cccc(N2CCN(C(=O)c3ccc4c(c3)c(C)c(C)n4C)CC2)c1C	?	nt	i	nt	nt	nt
Cc1ccc(Cl)cc1Nc1nc(N2CCOCC2)nc(N2CCOCC2)n1	?	i	?	i	-54	?
Cn1c2c(c3ccccc31)CCN(CCCCN1CCN(c3ccccc3)CC1)C2=O	?	?	?	i	-62	nt
CC(=O)C1CCC2C3CC=C4CC(SC(=N)N)CCC4(C)C3CCC12C (stereo not drawn)	8.2µM	?	13µM	?	-102.7	nt
COc1ccc(C2=Nc3ccccc3N(C(=O)c3cnccn3)C2C(=O)NC2CCCC2)cc1 (stereo not drawn)	i	i	i	i	i	nt
Cc1ccc(S(=O)(=O)N2C[C@H]3[C@H]4C(=O)N(c5ccccc5)C(=O)[C@H]4C[C@H](OC(=O)NCc4ccccc4)[C@@]3(O)C2)cc1	i	i	i	i	i	nt
c1ccc(C[C@H]2CNCCN2CCc2cccc3ccccc23)cc1	10.3µM	i	?	i	i	i
O=C1CN(c2ccccc2F)C(=O)CN1c1ccccc1F	i	i	i	i	i	i
O=C(Oc1ccc(Nc2ncnc3ccccc23)cc1)c1cccnc1	?	i	i	i	i	i
